Source: PubChem BioAssay AID1508600 (Functional Genomics Laboratory (NCATS/FGL), 2020)
The campaign covered roughly 53,000 sequences. About 3,700 (7%) were called active. Many of the other results were omitted from the sample, so actives are more common in it than they were. Values without a mark were called inactive.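 How the source made its calls: active means gene knockdowns whose robust z-score for IL-1 alpha signal is at least 2 or at most -2, so actives lie on both sides; inactive means the rest.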

Assay: Components of the Cytosolic LPS Sensing Pathway: Gene Identification via Genome-wide siRNA Screen;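 further: robust z of the log signal after scaling to non-targeting control siRNA wells of the plate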
Details: RAW264.7 macrophages, IL-1a HTRF, actives lie on both sides, screened at 100 nM (by protocol), cells primed 5 h with Pam3CSK4 first
Summary of the method: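 Cells (RAW264.7, 1×10^4 per well) were transfected with siRNA at 100 nM and cultured 48h at 37 degrees C. Pam3CSK4 was added for 5 hours; LipidA transfection followed for 24 hour. IL-1a was then measured by HTRF.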

Sequence	z-score
GGCUGUUUUCUAUCCUAGGTT against Cd207	-2.82 (active)
GCAUGUGAAAUCUAGAUCATT against Cks1b	-0.0851
GGAACGACAAUAAAGCUUATT against Ninj1	0.029
GCCAUGACUAUGUUUUCCGTT against St6galnac1	-0.578
CCUAUUCUUAACACCCUUGTT against Tfr2	0.891
GGAGUUGAUUGAAAUCAUCTT against Atp5c1	0.466
GGUAUAUAGGGCUGUGGCUTT against Pigs	-0.822
CCAAUGUUGGCAUUAUGUUTT against Fah	-0.354
GCAAGAUGGUAUCAGCAGATT against Sde2	-2.1 (active)
GGGUCUACCACAUGUACAUTT against Slc16a6	2.23 (active)
GGUUCCAAGUCAAAGAGUUTT against Foxl1	-0.47
GGUUCACAGAUGAUACCUUTT against Rab18	4.59 (active)
CCGCAUGGAGCAUCUAAUATT against Tuft1	0.04
GGAGGAACACAAGAUUUUCTT against Ppp2r5c	-0.322
GGCUCUGCUGGAUAUCAUGTT against Med24	-1.08
CGGCUUACGCAUGUCUAUGTT against Polr2a	-2.01 (active)
GGAACUUUUUCAGAGCUCUTT against Senp3	-1.6
GGAUUUUUACAGAGACAUGTT against Actr6	-0.821
GGAGAAAAUUGUCAAGAAGTT against Ift122	-0.824
GGGAAUGACAGAAAUAUAATT against Golm1	0.923
GGUCAAAUGCACCCGAUUATT against Hoxc10	2.44 (active)
CCGUUAAGUAGCUGGAAGATT against Ubl4b	0.488
GGACAUAAGAGAAUGGUCATT against Lpp	2.07 (active)

Sequence	z-score
GCAAGAAUCAUCCGGUUACTT against Ttc39b	1.36
GGACUACAGUCAUUAUUCATT against Sycp2	3.25 (active)
GACAAGUUCUCAAGUAUCCTT against 1110006O24Rik	-2.02 (active)
GGCAUAUCUGAGGUGAAUCTT against Sec23b	-1.57
GGAUCUUAAGAAGUUCCAATT against Chchd6	-0.104
GCAAGAGACCUUGUUAUAGTT against Cttnbp2nl	-0.426
GCGAAAGAUAUUGUGGAAGTT against Dixdc1	-0.511
GGCCUCAAACUGAAUAUUATT against Serpina7	0.472
GGCGACAGUUGUUUUUGUGTT against Nlrp4b	-0.588
GGGCAUGCAAUGUUCAUGCTT against Rho	0.095
CCCAGAUACCUGGAAAACGTT against Fam189a1	-2.17 (active)
GCUACUGCAUUCUCUAUCATT against Actl9	1.94
GGUGGUACUUACUCAAAAUTT against Fgg	1.05
GGCCUUAUCGGCAGAUAUUTT against Tmem44	-1.24
GGCUAUCUACCAUUAUAUGTT against Ifit2	-0.607
GCAAUACGAAGGCGAAAGCTT against P3h4	-1.68
CCAGAUUGUGUUCACGAUGTT against Rasgrf2	0.888
ACUUCCUGAUUGAGAGAAATT against Olfr497	-0.319
GGUUCCUAUACCCAACGGUTT against Mrgpra7	-1.07
GGCUGCACACAAUAUGAACTT against Mrm2	0.134
CCUGUGUGUGAAUCUCGUUTT against C1qb	1.11
GCAAGUAGAAACCCUUAAUTT against Scara5	-0.0354
GGAAGAAGCAAAGAACUAUTT against Spg20	0.552

Sequence	z-score
CGAAAGCAUUGCCUACUUUTT against Anks3	0.843
GGAUCUAUUGAUGGUUCAUTT against Tprkb	-1.68
CCGACUAAUGCUAAAUCCATT against Pcgf1	0.897
GGAGAUGGUUAUGUGGGAUTT against Tgoln2	0.879
GCUGUGAAGAAUCAGAUAGTT against Aatf	-0.155
GCCAAUGCUUCCAUUACCATT against Abca17	0.141
GUUGGUUUGUUGACCUCUUTT against Arap2	0.1
GCUGAAUACCCUUUUAGUUTT against Atp2c1	0.317
GGAAGGCCGCAUACUGAUGTT against Scgn	-0.218
CCUAUCAGACUGUAAUAAGTT against Kdm2b	-0.404
GGCGGUCAAGUGAGGUUCUTT against Hhex	3.62 (active)
GCGCGCAGUGAACGAAAAATT against Mycn	1.14
CCUUAUAAGAAAGAUAGACTT against Nhlrc2	-0.591
GGUUGUAUGUUGUGUGUUUTT against Cyrib	2.36 (active)
GCAAAUGGUGCAUACGUGATT against Slc35d1	0.211
GGUGAAUAAAGACCGAGGUTT against Anks6	-1.58
CCUUGCUCUUUCCAGCUCUTT against Olfr704	0.332
GCAAAUAAGAUUGCGUCUGTT against Cpa2	2.89 (active)
GGGUGUCUUCAACAAGUACTT against Dnttip1	-1.71
GAGUGUUUCAGAUUCUUCATT against Klra8	0.329
GGGCAACCUGGUUACACAUTT against Zfp637	1.25
GGACCAUGUGACAAAGCCUTT against Fam131b	2.16 (active)
CCACUUUCACAUGAAGUUATT against Eif2s3x	-0.7
